These results are taken from PubChem BioAssay AID2736 (Broad Institute, 2010).

Some of the results follow. Activity calls are given as the source filed them.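 The calls were made as follows: active = every replicate shows more than 75% inhibition of signal versus neutral control wells; inconclusive = half to three quarters of replicates exceed 75% inhibition; inactive = fewer than half of replicates exceed 75% inhibition.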

This assay can be described thus: Vibrio harveyi AI-2 signaling luminescence modulation – JMH597 strain, confirmation (AID 2736). The following applies: Vibrio harveyi JMH597 AI-2 quorum sensing luminescence, 9 h; at 7.5 µM; hits give high values; luxN and CqsS knockout, AI-2 only.
Turning to `S=C(NCc1ccc(Cl)cc1)NC1CCCCC1`, the inhibition was 95.5% (active). With `O=C(c1cc(-c2cccc(O)c2)on1)N1CCc2ccccc2C1` the figure was 94.4% (active); with `Cc1ccccc1NC(=O)CCOc1ccccc1`, 91.6% (active); with `O=C1COc2ccc(S(=O)(=O)Nc3ccc(OC(F)(F)F)cc3)cc2N1`, 99.2% (active). As for `O=C(/C=C/c1ccc2c(c1)OCCO2)c1ccc(O)cc1`, the inhibition was 95.7% (active). With `Cc1ccsc1C(=O)OCC(=O)c1cc2ccccc2o1`, the inhibition was 96.8% (active). With `Cc1ccc(Oc2cnn(-c3ccccc3)c(=O)c2Br)cc1` the figure was 99.3% (active); with `Cc1ccccc1C(=O)Nc1ccc(N2CCCCCC2)cc1`, 94.5% (active). With `Cc1ccc(NC(=O)C2CC2c2ccccc2)cc1` (stereo not drawn), the inhibition is 94.7% (active).

For `CCOC(=O)c1nn(-c2cccc(C)c2)cc1C(=O)c1ccccc1`, the inhibition was 93.5% (active). Turning to `O=C(/C=C/c1ccc2c(c1)OCO2)NCc1ccc(F)cc1`, the inhibition was 94.2% (active). Consider `CN(Cc1cnccn1)C(=O)c1cc(COc2cccc(C(F)(F)F)c2)on1`, for which the inhibition is 97.2% (active). With `CC(=O)c1cccc(OCc2cc(C(=O)NC(C)Cc3cccnc3)no2)c1` (stereo not drawn) the figure was 95.5% (active); with `CC(CNc1ccc([N+](=O)[O-])cc1)NC(=O)c1ccccc1Br` (stereo not drawn), 8.81% (inactive). With `Cc1cccc(CSc2ccc(-c3cccs3)nn2)c1` the figure was 96.9% (active). The value for `CC(C)(C)c1ccc(OC2=CS(=O)(=O)c3ccccc32)cc1` was 96.6% (active); that for `CCOc1ccc(/C=N/NC(N)=S)cc1` was 94.3% (active); that for `Cc1cc(C(=O)OCC(=O)Nc2ccc(F)c(F)c2)c(C)o1` was 97.8% (active). As for `COc1ccc(/C(N)=N/OC(=O)Cc2ccccc2)cc1`, the inhibition is 96% (active). With `COc1cccc(NC(=O)NCc2ccc(F)cc2)c1` the figure was 95.3% (active); with `COC(=O)c1ccc(SCc2ccccc2)nc1`, 97.3% (active); with `Cc1nn(CC(=O)Nc2ccc(F)cc2)c(=O)c2ccccc12`, 99% (active).

For `COC(=O)C1CCN(C(=O)c2ccc3oc(Cc4ccc(Cl)cc4)nc3c2)CC1`, the inhibition was 96.4% (active). With `O=C(Cn1cnc2ccccc2c1=O)Nc1cccc(S(=O)(=O)N2CCCCC2)c1` the figure was 88.6% (active). The value for `N/C(=N\OC(=O)CCc1ccccc1)c1cccnc1` was 93.1% (active); that for `O=C(Nc1ccc(F)c(Cl)c1)C1CCN(S(=O)(=O)c2cccnc2)CC1` was 98.4% (active); that for `Cc1ccc(NS(=O)(=O)c2ccc3c(c2)NC(=O)CO3)cc1` was 95% (active). With `O=C(CCC(=O)c1cccs1)Nc1nc2ccccc2s1` the figure was 97.8% (active). As for `Cc1ccc(Cc2nc(-c3cccc(C)c3)no2)cc1`, the inhibition is 94.6% (active). For the compound `O=S(=O)(Nc1cccc(Oc2ccc(Cl)cc2)n1)c1ccc(F)cc1`, the inhibition is 99.7% (active). Consider `Cc1cc(CN(C)C(=O)c2cc(COc3ccc(C)c(C)c3)on2)n[nH]1`, for which the inhibition was 97.5% (active). With `O=C(COC(=O)C1CCCCC1)Nc1ccc([N+](=O)[O-])cc1` the figure was 95.3% (active); with `O=C(COc1ncnc2ccccc12)NC(=O)NCc1ccccc1`, 96.5% (active).
